# Assay outcomes (PubChem BioAssay)
# Tau FP inhib: tau fibrillization inhibition (FP); P10636; K18 P301L tau heparin fibrillization, Alexa594 FP, 6 h; Potency, µM (titrated, usually from 57.7 µM), inactives show top-dose activity, negative = inhibition, hits mostly inhibitors; 0.39% of 280,000 active; AID 1468; note: nearly all actives have a fitted effect of over 55% in size
# Target sequence (P10636 561-689 P618L limits assumed): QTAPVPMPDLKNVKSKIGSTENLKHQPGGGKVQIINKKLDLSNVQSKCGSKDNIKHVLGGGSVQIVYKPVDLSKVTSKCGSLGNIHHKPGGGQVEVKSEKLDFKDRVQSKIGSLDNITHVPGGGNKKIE
#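 Quantitative HTS format: compounds meet 15 uM recombinant K18 P301L tau and Alexa 594-tau tracer in 100 mM sodium acetate pH 7; 20 uM heparin triggers fibrillization at 37 C over 6 hr; FP gives the signal.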
# TexasRed fluor: counter-screen for TRb-SRC2 inhibitors: fluorescence interference; TRb/SRC2 Texas Red total fluorescence interference; Potency, µM (highest dose often 106 µM), without a hit: at the top dose fluorescence change, negative = quenching; 0.29% of 280,000 active; active = well fitted curve in either direction with a large enough effect; inconclusive = small, poorly fitted or top-dose-only effect
#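 Human TRβ ligand-binding domain (0.6 uM) and Texas Red SRC2 peptide (20 nM) in Tris buffer with 1 uM T3 and 5% DMSO were incubated with pinned compound for 5 hr at ambient temperature. Total fluorescence was computed as S + 2P (555/632 nm).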
# Tau ThT inhib: inhibitors of human tau fibril formation, thioflavin T binding; P10636; recombinant tau K18 P301L, heparin-induced fibrillization, ThT fluorescence; Potency, µM (highest dose often 57.4 µM), for inactives: top-dose activity, negative = inhibition, usual class: inhibitors; 2.1% of 270,000 active; note: nearly all actives have a fitted effect of over 55% in size
#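 Tau K18 P301L fragment (15 uM unlabeled plus 0.24 uM Alexa 594-labeled) in 100 mM sodium acetate pH 7 with compound, fibrillization induced by 20 uM heparin for 6 hr at 37 C. Thioflavin T (30 uM) added, fluorescence read after 1 hr (ex 450, em 510 nm).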
# Tau fluor cs: counter-screen for tau fibril formation inhibitors; tau K18 P301L Alexa594 fluorescence, heparin fibrillization; Potency, µM (top dose mostly 57.7 µM), inactives show at the top dose activity change, negative = decrease; 0.93% of 280,000 active; note: nearly all actives have a fitted effect of over 55% in size
#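 Human tau K18 P301L (15 uM unlabeled, 0.24 uM Alexa 594-labeled) in 100 mM sodium acetate pH 7 with 20 uM heparin, 6 hr at 37 C. ThT 30 uM added, 1 hr ambient; Alexa 594 FP and total fluorescence read at 555/632 nm.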
# RGS12 GoLoco inh: blocks human Gai1 binding to RGS12 GoLoco peptide, red readout | Gai1:RGS12 GoLoco peptide FP, rhodamine, 10 min | Potency, µM (top dose mostly 61.6 µM), inactives show top-dose activity, negative = inhibition, hits mostly inhibitors | 0.44% of 230,000 active; active = well fitted inhibition curve with a large enough effect, not every such curve was filed as active; inactive = no such curve, though single readings can be large or run the other way; note: nearly all actives have a fitted effect of over 30% in size
# Target sequence (P63096 whole entry, looked up): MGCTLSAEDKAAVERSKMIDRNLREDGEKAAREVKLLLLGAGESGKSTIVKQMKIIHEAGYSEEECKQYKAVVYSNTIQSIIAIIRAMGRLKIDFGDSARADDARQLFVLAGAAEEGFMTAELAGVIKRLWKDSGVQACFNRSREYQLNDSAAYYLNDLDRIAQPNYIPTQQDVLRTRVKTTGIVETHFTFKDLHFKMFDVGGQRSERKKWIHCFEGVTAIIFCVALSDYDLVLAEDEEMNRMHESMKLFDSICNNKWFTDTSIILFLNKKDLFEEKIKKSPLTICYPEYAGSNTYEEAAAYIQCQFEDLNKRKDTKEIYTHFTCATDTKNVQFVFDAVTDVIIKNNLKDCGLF
# TRb SRC2 PPI: disrupts binding of human TR beta to SRC2. AID 1469. P10828. 0.065% of 280,000 active. TRbeta-SRC2 peptide binding, fluorescence polarization; receptor liganded with 1 µM T3. Potency, µM (top dose mostly 106 µM), for the others: at the top dose activity change, negative = inhibition, actives largely listed as inhibitors;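 note: plate controls were bound peptide for no effect and peptide without receptor for full effect; nearly all actives have a fitted effect of over 50% in size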
#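 TRb LBD 0.6 uM + Texas Red SRC2 peptide 20 nM, 1 uM T3, Tris buffer w/ 5% DMSO; compound pinned, 5 h RT; FP read ex 555/em 632; normalized to unbound and bound controls.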
# Numbers without * were called inactive; ? = inconclusive; / = not tested or not shown; ! = not active in a repeat; [ ] = another dose, or the depositor's remark. In the library only some 3.2% were active in any assay of this set; here they are far more common. Unless noted, calls come from the whole dose curve; as a rule, active = well fitted curve in the direction sought with a large enough effect; inconclusive = small, poorly fitted or top-dose-only effect, or another doubt; inactive = no such curve, though single readings can be large; an effect the other way counts as inactive or inconclusive. Unless noted, % is set by controls: 0 for no effect and ±100 for the full control effect; potency is the fitted concentration of half-maximal effect.
SMILES,Tau FP inhib,TexasRed fluor,Tau ThT inhib,Tau fluor cs,RGS12 GoLoco inh,TRb SRC2 PPI
CC(C)CCNC(=O)CSc1nc2ccccc2nc1Cc1ccccc1,3.3%,-3.3%,-3.3%,-3.0%,/,8.1%
CC(=O)OCC1OC(C#Cc2ccccc2)C=CC1OC(C)=O (configuration not stated),?,-2.4%[11.2 µM],?,-10.1%[11.6 µM],/,-1.5%[11.2 µM]
CCOC(=O)c1ccc(N2CSC3=C(C#N)C(c4cccs4)CC(=O)N3C2)cc1 (configuration not stated),?,-0.1%,?,-14.9%,-33.5%,1.1%
Cc1ccc(Cl)cc1NC(=O)N1CCC2(CC1)Oc1ccccc1C(=O)N2Cc1ccccc1F,-5.0%,35.5µM*[quencher],-10.7%,-22.8%,/,-5.1%
CCOC(=O)C1=CC(OC(CC)CC)C(NC(C)=O)C(N)C1 (configuration not stated),-3.6%,-1.5%,-1.7%,-5.9%,31.6µM*,-0.5%
CCCn1cc(S(=O)(=O)c2ccccc2)c(=O)c2cc(F)c(N3CCCC3)cc21,2.6%,-6.7%,0.2%,12.5%,/,-1.2%
Oc1c(N=Nc2ccccc2)sc2ccccc12,3.8%,-8.0%,2.51µM*,-22.6%,80.3%,6.4%
O=C(CCn1c(=O)c2cccn2c2cccnc21)Nc1ccccc1C(F)(F)F,-1.5%,-2.2%,5.2%,3.2%,/,-2.5%
CCn1cc2nc(SCc3cccc(OC)c3)n(Cc3ccc(Cl)cc3)c(=O)c2n1,-0.1%,0.0316µM*[quencher],-12.5%,-18.9%,/,-18.6%[53 µM]
CN1C(=O)/C(=C/C=C2\SCCN2C)N(C)C1=S,-8.4%,-3.4%,28.2µM*,-15.0%,5.3%,-0.9%
CC(C)C(=O)Nc1nc(-c2ccc([N+](=O)[O-])cc2)cs1,3.7%,-4.1%,-14.4%,-3.0%,-8.0%,2.4%
CSCC[C@H](NC(=O)[C@H](CC(C)C)NC(=O)CCNC(=O)[C@@H](NC(=O)[C@H](Cc1ccccc1)NC(=O)[C@H](CO)NC(=O)[C@@H](N)CC(=O)O)C(C)C)C(N)=O,/,-1.3%,/,/,/,6.5%
Cc1nnsc1C(=O)N/N=C/c1ccccc1,-0.4%,-23.5%,3.4%,4.7%,3.9%,5.7%
O=[N+]([O-])c1ccc(N2CCCCC2)cc1,-8.0%,-2.9%,8.91µM*,-18.6%,6.9%,-5.7%
CCN(CC)C(=O)c1sc2c(c1C)c(=O)n(-c1ccccc1)c(=O)n2Cc1c(C)cc(C)cc1C,-1.3%,-1.1%,-2.5%,0.2%,/,7.0%
Cc1cc([N+](=O)[O-])c2c(c1C)C1C=CCC1C(c1ccccn1)N2 (configuration not stated),?,-5.3%,15.8µM*,?,18.4%,-4.1%
C[c-]1[c-](C)[c-](C)[c-](C)[c-]1C.[Fe].c1cc2nccc(N3CCCC3)[c-]2c1 (configuration not stated),?,-2.0%,31.6µM*,?,-7.5%,-5.5%
C#CCCCO/N=C1/[C@H]2O[C@@H]2[C@@H](O)[C@H]2[C@H]1CCn1c(=O)n([C@@H](CC)c3ccccc3)c(=O)n12,-1.5%[11.6 µM],2.2%[11.2 µM],-8.9%[11.5 µM],-11.0%[11.6 µM],/,0.3%[11.2 µM]
COc1ccc(/C=N/Nc2nc(C)c([N+](=O)[O-])c(N(C)c3ccccc3)n2)cc1OC,0.1%,-5.2%,?,-18.9%,6.3%,-0.7%
COc1ccccc1C1(O)CCN(CCCn2c3ccccc3c3ccccc32)CC1,/,-0.5%,/,/,/,11.4%
Cn1cnc(S(=O)(=O)N2CCC(C(=O)Nc3ccc(OC(F)(F)F)cc3)CC2)c1,?,-1.0%,0.7%,-13.7%,/,5.4%
COc1cc(/C=N/NC(=O)c2cc(-c3ccccc3)sc2N)cc(OC)c1OC,?,-8.3%,/,12.6µM*[quencher],8.7%,4.3%
CCCCNc1nc2c(c(=O)n(Cc3ccc(Cl)c(Cl)c3)c(=O)n2C)n1C,?,-1.4%,?,11.2µM*[quencher],/,-1.1%
O=C(NCc1ccc(-c2nc3ccccc3s2)cc1)c1ccco1,?,0.0006µM*[quencher],-3.2%,-0.4%,12.2%,-9.8%
COC(=O)CCC(=O)OC1(C)C(=O)C=C2C=C3CCCN3C=C2C1=O (configuration not stated),?,0.5%[11.2 µM],10µM*!,-5.8%[11.6 µM],-0.2%[14.2 µM],0.5%[11.2 µM]
SMILES,Tau FP inhib,TexasRed fluor,Tau ThT inhib,Tau fluor cs,RGS12 GoLoco inh,TRb SRC2 PPI
COc1ccc(-c2[nH]c(-c3ccc(F)cc3)nc2SCC(=O)Nc2ccc(OC)c(OC)c2)cc1,14.2%,-2.7%,?,14.1µM*[quencher],/,7.2%
CSc1ccc(N=Nc2c(C)[nH]n(C)c2=O)cc1,-2.0%,0.3%,8.91µM*,-7.8%,13.4%,-2.8%
O=C(Nc1ccc2ccccc2c1)C(=O)C1C(=O)Nc2ccccc21 (configuration not stated),3.0%,-2.2%,3.98µM*,-24.8%,8.8%,-6.2%
Cc1ccsc1CCN1C(=O)N(c2ccccc2)C(=O)C1CC(=O)Nc1ccc(Cl)cc1 (configuration not stated),?,-1.2%,7.3%,?,/,4.9%
COc1ccc2c(c1)-c1c(sn(-c3ccccc3)c1=S)C(C)(C)N2,?,0.2%,?,14.1µM*[quencher],8.3%,-4.8%
c1ccc(Nc2ccccn2)cc1,6.7%,-5.7%,-8.0%,-7.0%,13.4%,5.6%
NC(=O)c1cc(N)ccc1N1CCCC1,?,44.7µM*[fluorescent],?,-19.5%,-4.0%,39.8µM*
COc1ccc(C2=C(C)C(=NCCCN3CCN(c4cc(C)ccc4C)CC3)NS2(=O)=O)cc1,?,-1.8%,-8.0%,-1.1%,/,0.8%
COc1ccccc1CN1C(=O)C(=O)c2cccc(C)c21,4.4%,0.6%,-13.7%,-4.4%,/,-2.6%
